FBW7 act = FBW7 E3 ligase activators, primary screen, biochemical, AlphaScreen, human. F-box/WD repeat-containing protein 7 (Homo sapiens), Q969H0. AlphaScreen FBW7–phospho-cyclin E peptide binding, activator screen. normalized activity (activation), % at 26.1 µM. hit rate 0.13% among 650,000. AID 1259310, 2017; in the data active = normalized activity above about 1.9%;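 note: purified mutant Fbw7 with reduced substrate affinity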
TEAD-YAP inh = TEAD-YAP interaction inhibition, primary screen, TEAD-YAP interaction inhibitor project, luminescence, HEK-TIYL cells | TEAD-Gal4/YAP UAS-luciferase luminescence | inhibition, % at 9.12 µM | hit rate 1.4% among 640,000 | AID 1259422, 2018; in the data active = inhibition above about 32%
GPR151 activ = activators of human GPR151, primary screen, cell-based, PathHunter beta-arrestin, luminescence | PathHunter beta-arrestin GPR151 cells | activation, % at 11.2 µM | hit rate 1% among 650,000 | AID 1508602, 2020; in the data active = activation above about 4.9%
MITF primary = MITF inhibitors, primary screen, biochemical, AlphaScreen, human. Microphthalmia-associated transcription factor (Homo sapiens), O75030. AlphaScreen MITF homodimerization, bead proximity signal. inhibition, % at 2.6 µM. hit rate 0.91% among 650,000. AID 1259374, 2018; in the data active = inhibition above about 50%
Target sequence (O75030 whole entry, looked up): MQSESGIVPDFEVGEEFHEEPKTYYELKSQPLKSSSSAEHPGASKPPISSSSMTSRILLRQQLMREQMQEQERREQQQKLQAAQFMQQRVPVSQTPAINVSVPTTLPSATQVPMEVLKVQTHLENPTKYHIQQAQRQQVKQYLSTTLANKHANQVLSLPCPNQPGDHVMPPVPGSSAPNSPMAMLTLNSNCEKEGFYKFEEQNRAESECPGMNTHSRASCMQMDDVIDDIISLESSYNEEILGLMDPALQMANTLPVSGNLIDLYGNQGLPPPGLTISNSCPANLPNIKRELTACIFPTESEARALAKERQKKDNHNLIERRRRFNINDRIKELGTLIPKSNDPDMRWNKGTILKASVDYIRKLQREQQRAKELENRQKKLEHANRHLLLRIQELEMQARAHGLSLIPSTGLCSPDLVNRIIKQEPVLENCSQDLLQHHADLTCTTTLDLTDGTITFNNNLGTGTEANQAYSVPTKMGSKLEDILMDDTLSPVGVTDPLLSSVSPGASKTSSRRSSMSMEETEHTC
Large screens that a line does not name were inactive. In the library only some 3.5% were active in any assay of this set; here they are far more common.

CCN(CC)c1ccc2cc(-c3ccccn3)c(=O)oc2c1	FBW7 act 2.7, TEAD-YAP inh 93
O=C(CSc1ncccc1-c1nc2ccccc2[nH]1)NCc1ccco1	none
Nc1ccc(C(=O)NCc2cccs2)cc1	none
CC(C)OC(=O)CSc1nc2c(c(-c3ccc(O)cc3)c1C#N)CCCC2	TEAD-YAP inh 48
Cc1cc(C)cc(-n2nnc3c(=O)n(Cc4ccc(Cl)c(Cl)c4)cnc32)c1	none
COc1ccccc1-c1noc(CCC(=O)Nc2ccccc2F)n1	none
COc1cccc(NC(=O)CN(C)S(=O)(=O)c2ccc(F)cc2)c1	none
CC(Cc1cnccn1)NC(=O)CCc1nnc(CCC2CCCCC2)o1 (stereo unspecified)	none
Oc1ccc(Br)cc1C1CC(c2cccc(Br)c2)=NC(c2ccc(Cl)cc2Cl)N1 (stereo unspecified)	none
COc1cc2ccccc2cc1C(=O)Nc1ccc(-c2nc3ccccc3o2)cc1	none
CCOc1ccc(CN2CCOc3ccc(CN4CCN(C(C)=O)CC4)cc3C2)cc1	TEAD-YAP inh 37
Cn1c(Nc2nc(Nc3ccc4c(c3)OCO4)c3[nH]cnc3n2)nc2ccccc21	FBW7 act 14.1
Cc1cccc(NC(=O)CN2CCC(c3nc4ccccc4[nH]3)CC2)c1	none
Cc1ccc(S(=O)(=O)Oc2ccccc2/C=N/N=C(N)N)cc1	none
Cc1cc(N)nc(-c2csc3ccccc23)n1	none
O=C(O)COc1ccc(/C=C2\SC(=O)N(Cc3ccccc3)C2=O)cc1	none
NC(=O)c1sc2nc3cc4c(cc3cc2c1N)OCCO4	TEAD-YAP inh 97.4
O=C(Cc1ccccc1)NC(c1ccccc1)c1ccc2cccnc2c1O (stereo unspecified)	TEAD-YAP inh 58
O=c1[nH]c(N2CCCCC2)nc2c1CCN(Cc1ccc(O)c(O)c1)C2	MITF primary 82
Cc1ccc(-c2nc3ccccc3c(=O)n2CC(=O)NCc2ccccc2)cc1	none
FC(F)(F)c1cccc(CNc2ncnc3sccc23)c1	TEAD-YAP inh 46
Oc1c(C(c2cccnc2)N2CCCC2)ccc2cccnc12 (stereo unspecified)	MITF primary 65
COc1ccc(-c2cc(=O)c3cc(C)ccc3o2)cc1	none
Cc1cc(Br)c2c(c1)C(O)(CC(=O)c1ccc(F)cc1)C(=O)N2 (stereo unspecified)	none
Oc1ccc(Br)cc1/C=N\Nc1nc2ccccc2[nH]1	TEAD-YAP inh 65
OC1CCC(Nc2nccn3c(-c4ccc(F)cc4)cnc23)CC1 (stereo unspecified)	none
COc1cc(C(=O)N/N=C/c2cccc(Br)c2)cc(OC)c1OC	TEAD-YAP inh 60.4
Cc1ccc2nc(=S)n(C(=O)c3ccccc3F)n2c1	TEAD-YAP inh 62
CCOc1ccccc1C1CC(=O)Nc2cc(C)c(C)cc21 (stereo unspecified)	TEAD-YAP inh 40.9
CCOC(=O)c1oc2ccccc2c1NC(=O)C1CCCCC1	none
O=C(Nc1cccc(OC(=O)c2ccc(Cl)cc2)c1)c1ccc([N+](=O)[O-])cc1	TEAD-YAP inh 32
Cc1cnc(Nc2ccc3ncccc3c2)nc1Nc1ccc2c(c1)OCO2	TEAD-YAP inh 44.3
CC(Oc1cccc2ccccc12)C(=O)N/N=C/c1cc([N+](=O)[O-])ccc1O (stereo unspecified)	TEAD-YAP inh 36.9
Cc1ccc(Nc2nc(-c3c(C)nc4sccn34)cs2)c(C)c1	TEAD-YAP inh 50
Cc1ccc(NCC(=O)N/N=C/c2cc(Cl)ccc2O)cc1	none
O=C1NC(=S)S/C1=C\c1cc(O)ccc1Br	none
CC(C)N(CCNc1nc(-c2cccc(N)c2)nc2c1ncn2C(C)C)C(C)C	TEAD-YAP inh 53
Cn1cccc1C(=O)NC(=O)COC(=O)CNS(=O)(=O)/C=C/c1ccccc1	none
O=C(N/N=C/c1ccccc1O)c1ccccc1O	TEAD-YAP inh 37
CCOc1cc(/C=C2\SC(=S)N(CCCC(=O)O)C2=O)ccc1O	TEAD-YAP inh 82.3
CC(=O)N1CCN(Cc2cc(C)ccc2C)CC1	none
CN1CCN(c2ccccc2NC(=O)c2cccc(I)c2)CC1	none
CCC(C)NS(=O)(=O)c1ccc2c(c1)C(=O)c1cc(S(=O)(=O)NC(C)CC)ccc1-2 (stereo unspecified)	none
O=[N+]([O-])c1cccc(C=Nc2ccc(F)cc2)c1O	none
COc1ccc(OC)c(CN2C(=O)NC(=O)/C(=C\c3ccco3)C2=O)c1	MITF primary 57
Cn1cc(-c2ccnc(NC(=O)Cc3ccc(F)cc3)c2)cn1	TEAD-YAP inh 48
O=C(NC1CCCCC1)c1cnc(N2CCOCC2)nc1	none
Cc1nnc(N/N=C/c2cc(Br)ccc2O)[nH]c1=O	TEAD-YAP inh 90, MITF primary 114
COc1ccc(/C=C2\SC(=S)N(CCC(=O)N3CCOCC3)C2=O)cc1	none
Cc1ccc(C(=O)Nc2ccccn2)cc1C	TEAD-YAP inh 43.8
O=C1c2ccccc2-c2onc3c(N4CCOCC4)cc(NCCO)c1c23	none
c1ccc(Nc2cc(-c3ccnc(Nc4ccccc4)c3)ccn2)cc1	TEAD-YAP inh 38
Cc1ccc(NC(=O)CSc2nc3ccccc3c(=O)n2NC(=O)c2ccc(F)cc2)cc1Cl	TEAD-YAP inh 57
CC(C)/C=C/CN1CCc2nnc(CNC(=O)C3CCC(=O)N3)n2CC1 (stereo unspecified)	none
CCOCCCNC1CCN(c2nc(C)c3cc(OC)ccc3n2)CC1	TEAD-YAP inh 48.7
CC(=O)Nc1ccc(S(=O)(=O)Nc2sc3c(c2C(N)=O)CCC(C)C3)cc1 (stereo unspecified)	none
O=C(/C=C/c1ccco1)NC(=S)Nc1ccccc1	none
NC(=O)C1CCCN(Cc2nc(NCc3cccs3)c3ccccc3n2)C1 (stereo unspecified)	none
CC(=O)NC(c1ccco1)c1cc([N+](=O)[O-])c2cccnc2c1O (stereo unspecified)	MITF primary 55
Cc1ccccc1/C=N/Nc1ccc(S(N)(=O)=O)cc1[N+](=O)[O-]	FBW7 act 2.0
Cc1cc2c(=O)n(C)c(SCC(=O)O)nc2s1	none
O=C(Cc1ccc(F)cc1)Nc1cc(-n2ccnc2-c2ccccc2)ccn1	TEAD-YAP inh 39
Cc1nc(-c2ccc(C(=O)Nc3ccc(O)cc3)cc2)cs1	TEAD-YAP inh 91
COc1ccc2c(C)nc(N3CCC(N4CC5CCC4C5)CC3)nc2c1 (stereo unspecified)	none
C[C@H](NC(N)=O)C(=O)OCC(=O)Nc1ccc(I)cc1	none
COc1ccc(Cn2c(=S)[nH]c3cc(C(=O)NCc4ccccc4)ccc3c2=O)cc1	none
COc1ccccc1CNC(=O)CCc1c(C)nc2c(c(C)nn2C(C)(C)C)c1C	none
Fc1cnc(Nc2ccc(Cn3ccnc3)cc2)nc1-c1cc(N2CCOCC2)cc(C(F)(F)F)c1	TEAD-YAP inh 40
C=CCNCCCOc1ccc(Br)cc1Cl	none
O=C(Nc1ccc(I)cc1)c1cc([N+](=O)[O-])ccc1Cl	TEAD-YAP inh 38

Screening results from PubChem BioAssay.
